# Test results taken from PubChem BioAssay.
# Activity calls are given as the source filed them.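 How the source made its calls, unless noted: active means viability loss from added drug above about 55%, and viability with drug at most 40%, in both replicates (limit read from the data, passing the limit was not always enough); inconclusive means both conditions met in only one replicate; inactive means neither replicate meets both conditions.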
# Key:
# [1] = Her2 expression decrease, cell viability multiplex – SKBR3 breast tumor cells, AlphaScreen, ATP viability, primary screen (AID 461;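 active means Her2 level under about 52% in both replicate screens, with viability over 70% of control, limit read from the data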;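 on Her2 level: lower value means less Her2 protein in the cells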;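 on viability: percent of carrier control wells set as 100% viability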); details: SKBR3 Her2 protein level, 18-24 h, measured here: SKBR3 viability, ATP luminescence, at 10 µM
# [2] = target: Receptor tyrosine-protein kinase erbB-2 (Homo sapiens) (UniProt P04626); experiment: as above; details: 18-24 h, at 10 µM, stronger effect = lower value
# [3] = reduced viability of SK-BR-3 breast cancer cells – cell-based, 24 h, human, pilot screen (AID 572;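 active means viability at or below 10% of carrier control in both of two separate runs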;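 further: compound exposure lasted between 18 and 24 h rather than exactly 24 h; 100% = carrier-treated control wells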); details: SK-BR-3 viability, CellTiter-Glo luminescence, at 10 µM, stronger effect = lower value
# [4] = H69AR cell proliferation blockers – human, duplicate replicates, primary screen (AID 580;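 active means viability at or under a set limit in both replicates, limit being median viability minus 3 SD, cut at about 48% in these data, passing the limit was not always enough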;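 further: 100% = mean luminescence of untreated wells and 0% = no signal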); details: H69AR lung tumor cells viability, ATP luminescence, 72 h; at 10 µM; stronger effect = lower value
# [5] = MRP1 drug-resistance reversers in H69AR cells – cell-based, doxorubicin co-treatment, pilot screen (AID 601); details: CellTiter-Glo, 72 h, at 10 µM; for differential viability (reversal): stronger effect = higher value
# [6] = yeast transport mutant growth inhibition pilot in 384-well plates, post-Golgi transport modulator project (AID 636; in the data active means inhibition above about 31%); details: absorbance 615 nm, about 18 h, stronger effect = higher value
# [7] = growth suppression of yeast trafficking mutant, preliminary HTS, modulators of trafficking downstream of Golgi apparatus project, 1536-format plate, OD 615 nm (AID 637; in the data active means inhibition above about 30%); details: yeast transport mutant growth, absorbance 615 nm, 18 h; stronger effect = higher value
# [8] = H69AR cells + 2 uM doxorubicin, measured here: viability with 2 uM doxorubicin, stronger effect = lower value
# [9] = H69AR cells, compound alone cytotoxicity
# Receptor tyrosine-protein kinase erbB-2 (Homo sapiens), sequence (P04626 whole entry, looked up): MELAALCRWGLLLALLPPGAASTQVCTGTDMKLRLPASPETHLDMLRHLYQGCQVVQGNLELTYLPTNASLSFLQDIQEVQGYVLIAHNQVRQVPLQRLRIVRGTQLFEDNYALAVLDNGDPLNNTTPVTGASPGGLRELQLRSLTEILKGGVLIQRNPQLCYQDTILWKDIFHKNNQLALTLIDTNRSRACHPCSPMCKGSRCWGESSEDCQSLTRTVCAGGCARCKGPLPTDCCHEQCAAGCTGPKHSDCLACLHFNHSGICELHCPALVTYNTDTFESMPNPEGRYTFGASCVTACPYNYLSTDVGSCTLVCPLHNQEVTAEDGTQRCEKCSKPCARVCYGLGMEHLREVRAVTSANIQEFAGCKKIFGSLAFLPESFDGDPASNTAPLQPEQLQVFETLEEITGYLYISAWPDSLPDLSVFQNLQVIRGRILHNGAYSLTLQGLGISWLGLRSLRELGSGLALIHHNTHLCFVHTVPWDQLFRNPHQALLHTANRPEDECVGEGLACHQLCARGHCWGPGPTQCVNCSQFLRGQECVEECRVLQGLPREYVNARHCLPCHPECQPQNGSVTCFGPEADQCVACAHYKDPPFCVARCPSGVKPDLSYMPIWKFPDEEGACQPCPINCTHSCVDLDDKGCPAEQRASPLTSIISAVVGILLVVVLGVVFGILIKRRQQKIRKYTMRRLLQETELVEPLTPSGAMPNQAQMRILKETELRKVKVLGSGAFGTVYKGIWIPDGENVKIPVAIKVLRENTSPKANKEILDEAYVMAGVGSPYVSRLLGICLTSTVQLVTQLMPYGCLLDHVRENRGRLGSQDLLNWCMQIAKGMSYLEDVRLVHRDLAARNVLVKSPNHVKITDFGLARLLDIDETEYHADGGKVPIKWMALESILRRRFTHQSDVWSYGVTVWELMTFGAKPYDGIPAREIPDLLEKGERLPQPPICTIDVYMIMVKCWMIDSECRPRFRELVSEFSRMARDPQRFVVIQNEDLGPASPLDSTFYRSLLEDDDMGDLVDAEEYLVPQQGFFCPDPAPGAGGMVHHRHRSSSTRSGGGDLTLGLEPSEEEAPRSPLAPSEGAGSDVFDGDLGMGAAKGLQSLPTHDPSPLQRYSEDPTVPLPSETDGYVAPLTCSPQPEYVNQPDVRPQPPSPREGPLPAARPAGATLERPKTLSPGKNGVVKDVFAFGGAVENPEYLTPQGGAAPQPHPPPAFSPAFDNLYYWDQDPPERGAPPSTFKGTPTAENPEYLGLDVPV
SMILES,viability [1] [%],Her2 level [2],viability [3],viability [4],differential viability (reversal) ([5]; H69AR cells + 2 uM doxorubicin),"viability [5, 8] [%]","viability [5, 9] [%]",inhibition [6],inhibition [7]
CCOC(=O)c1cnn(-c2sc(C(=O)OCC)c(C)c2C(=O)OCC)c1N,95,93.5% (inactive),95% (inactive),15.8% (active),-25.8% (inactive),41.6,15.8,0.27% (inactive),-4.6% (inactive)
COc1ccccc1NC(=O)NCCCN1CCN(c2cccc(Cl)c2)CC1,77,70.5% (inactive),77% (inactive),72.6% (inactive),-14.3% (inactive),86.8,72.6,4.4% (inactive),-7.7% (inactive)
COc1cccc(-c2cc3nc4c(c(N5CCC6(CC5)OCCO6)n3n2)CCCC4)c1,124,67.5% (inactive),124% (inactive),58.5% (inactive),-3.45% (inactive),61.9,58.5,35.3% (active),21.6% (inactive)
CCCOc1ccccc1C1CC(=O)Nc2cc3c(cc21)OCCO3 (stereo not given),84,67% (inactive),84% (inactive),34.3% (active),-39.2% (inactive),73.5,34.3,-4.93% (inactive),-2.3% (inactive)
N#C/C(=C(/O)COC(=O)CCC1CCCCC1)c1nc2ccccc2[nH]1,126,31% (active),126% (inactive),38.1% (active),-9.79% (inactive),47.9,38.1,-4.8% (inactive),2.3% (inactive)
COc1ccc(-c2nc(N)nc(C)c2Oc2ccccc2Br)c(O)c1,96,74% (inactive),96% (inactive),5.08% (active),-12.7% (inactive),17.8,5.08,-4.34% (inactive),57.6% (active)
CC1CCc2nc(NC(=O)CN3CCN(Cc4ccc5c(c4)OCO5)CC3)sc2C1 (stereo not given),90.5,77.5% (inactive),90.5% (inactive),87.8% (inactive),14.3% (inactive),73.5,87.8,-0.66% (inactive),2.1% (inactive)
CCOC(=O)c1ccc(N=Cc2nc(-c3ccccc3)oc2OC(C)=O)cc1,106,75.5% (inactive),106% (inactive),17.9% (active),-5.29% (inactive),23.2,17.9,-4.47% (inactive),-2.38% (inactive)
CCOC(=O)/C=C(\C)Sc1cc(=O)oc2ccccc12,94.5,47.5% (active),94.5% (inactive),6.09% (active),2.37% (inactive),3.73,6.09,-0.92% (inactive),1.45% (inactive)
COCc1cc(=O)[nH]c(Nc2nc3ccccc3o2)n1,112,80% (inactive),112% (inactive),30.3% (active),-9.32% (inactive),39.6,30.3,-4.27% (inactive),-6.72% (inactive)
CCOc1ccc2nc(NC(=O)CSc3nc4ccccc4c(=O)n3Cc3ccco3)sc2c1,82.5,84% (inactive),82.5% (inactive),45.2% (active),-0.105% (inactive),45.4,45.2,-5.95% (inactive),-1.97% (inactive)
O=C(Nc1ccc(S(=O)(=O)N2CCCCCC2)cc1)c1ccco1,94.5,89.5% (inactive),94.5% (inactive),97.1% (inactive),2.81% (inactive),94.3,97.1,-1.17% (inactive),6.07% (inactive)
ON=C1/C(=N\O)CC2(C/C1=N/O)OCCO2,89,113% (inactive),89% (inactive),86.9% (inactive),-0.75% (inactive),87.7,86.9,-8.27% (inactive),-2.1% (inactive)
Cc1ccc(O)c(-c2cc3ccccc3[nH]2)c1,105,87% (inactive),105% (inactive),70.2% (inactive),11.1% (inactive),59.2,70.2,-8.92% (inactive),0.33% (inactive)
CN(C)CC(O)COc1ccc(-c2ccc(C#N)cc2)cc1 (stereo not given),79.5,109% (inactive),79.5% (inactive),96% (inactive),14.3% (inactive),81.8,96,0.27% (inactive),-6.61% (inactive)
O=C(CSc1n[nH]c(-c2ccco2)n1)Nc1sc2c(c1C(=O)Nc1ccccc1)CCCC2,99.5,99% (inactive),99.5% (inactive),65.9% (inactive),-13% (inactive),78.9,65.9,-4.42% (inactive),-10.7% (inactive)
COc1cc2c(N3CCOCC3)cc(O)c(CC(=O)Nc3ccccc3)c2cc1OC,90.5,98.5% (inactive),90.5% (inactive),75.3% (inactive),-14% (inactive),89.3,75.3,-5.32% (inactive),-6.89% (inactive)

SMILES,viability [1] [%],Her2 level [2],viability [3],viability [4],differential viability (reversal) ([5]; H69AR cells + 2 uM doxorubicin),"viability [5, 8] [%]","viability [5, 9] [%]",inhibition [6],inhibition [7]
CS(=O)(=O)c1ncc(Cl)c(C(=O)Nc2ccc(N3CCOCC3)cc2)n1,201,8% (active),201% (inactive),0.715% (active),0.355% (inactive),0.36,0.715,-4.21% (inactive),3.65% (inactive)
CCOC(=O)c1ccccc1NC(=O)c1c(O)c2ccccc2n(CC)c1=O,89,90% (inactive),89% (inactive),71.3% (inactive),-11.1% (inactive),82.3,71.3,-6.85% (inactive),0.16% (inactive)
COC(=O)c1ccc2c(=O)n(Cc3ccco3)c(SCC(=O)Nc3ccc(C)c(Cl)c3)nc2c1,77.5,59.5% (inactive),77.5% (inactive),8.06% (active),-2.23% (inactive),10.3,8.06,-1.71% (inactive),-2.7% (inactive)
Nc1nonc1C(=O)NCCNCc1cc(Br)ccc1OCc1ccccc1F,97.5,78.5% (inactive),97.5% (inactive),66.8% (inactive),-1.58% (inactive),68.4,66.8,-5.87% (inactive),-6.13% (inactive)
Cc1ccc(C(=O)/C=C/Nc2cccc(O)c2)cc1,111,76% (inactive),111% (inactive),85.1% (inactive),3.02% (inactive),82.1,85.1,-7.03% (inactive),-1.83% (inactive)
COc1ccc(-c2n[nH]c(C)c2-c2ccc(Cl)cc2)c(O)c1OC,83.5,109% (inactive),83.5% (inactive),23.2% (active),-10.6% (inactive),33.8,23.2,-0.92% (inactive),4.26% (inactive)
COc1ccc(Cn2nnnc2C(c2cccnc2)N2CCN(c3ccc(O)cc3)CC2)cc1 (stereo not given),99.5,89.5% (inactive),99.5% (inactive),82.5% (inactive),-10.7% (inactive),93.2,82.5,-6.4% (inactive),4.19% (inactive)
Cc1cccc(NC(=O)c2cc(NC(=O)c3ccco3)ccc2N2CCCCC2)c1,85,80.5% (inactive),85% (inactive),65.9% (inactive),17.8% (inactive),48,65.9,-4.4% (inactive),2.46% (inactive)
Oc1ccc(N2CCN(C(c3ccncc3)c3nnnn3C3CCCC3)CC2)cc1 (stereo not given),76,82.5% (inactive),76% (inactive),91.9% (inactive),4.33% (inactive),87.6,91.9,-5.2% (inactive),2.58% (inactive)
NC(=O)c1cc(-c2ccccc2)nc(N2CCOCC2)n1,102,69.5% (inactive),102% (inactive),84.4% (inactive),12.1% (inactive),72.3,84.4,-2.97% (inactive),-6.35% (inactive)
Cn1c(-c2ccc(C(C)(C)C)cc2)n[nH]c1=S,106,106% (inactive),106% (inactive),82.1% (inactive),1.74% (inactive),80.4,82.1,-4.68% (inactive),-2.13% (inactive)
CCOC(=O)c1cnc(-n2nc(C)cc2C)nc1NC(C)c1ccccc1 (stereo not given),153,65% (inactive),153% (inactive),10.1% (active),-1.17% (inactive),11.3,10.1,-3.16% (inactive),14.3% (inactive)
Oc1c(Cl)cc(Cl)c2c1NCCC2,71.5,65% (inactive),71.5% (inactive),68.8% (inactive),-11.9% (inactive),80.7,68.8,-2.63% (inactive),-2.7% (inactive)
CCOc1cc(NC(=O)c2ccco2)c(OCC)cc1NC(=O)CCc1ccc(OC)cc1,89,88% (inactive),89% (inactive),78.7% (inactive),-9.95% (inactive),88.6,78.7,2% (inactive),1.31% (inactive)
Oc1ccccc1-c1cc(C(F)(F)C(F)F)[nH]n1,97,93% (inactive),97% (inactive),98.3% (inactive),11.3% (inactive),87.1,98.3,-2.69% (inactive),2.83% (inactive)
Cc1ccc2c(c1)-c1c(cnn1CC(=O)Nc1ccccc1N1CCN(C)CC1)CO2,93.5,84% (inactive),93.5% (inactive),85.2% (inactive),4.26% (inactive),80.9,85.2,-1.2% (inactive),-3.28% (inactive)
CC(=Nc1cccc(O)c1)c1sc2ccccc2c1O,103,71.5% (inactive),103% (inactive),–,-38.1% (inactive),92.5,54.5,-5.79% (inactive),-3.33% (inactive)
